This note sets out measurements from PubChem BioAssay AID1259249 (Broad Institute, 2017).

Values joined by “and” are separate entries in the source; they are usually repeats but may differ in a detail not shown here. Equal entries are not always repeated. The whole screen tested about 86,000 compounds, of which about 220 (0.26%) were called active. This is one part of a sample in which actives are shown more often than they occur. A number with no mark means an inactive call.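 Rule for the calls: active = mean growth activity at or below -80% and every replicate also at or below -80%; inconclusive = mean at or below -80% but some replicate above -80%; inactive = mean growth activity above -80%.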

A short description of the experiment: C. difficile growth inhibitors, primary screen, HTS (AID 1259249).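 Note: 0% = DMSO wells and -100% = levofloxacin 16 µg/mL wells.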 As to conditions: Clostridium difficile clinical isolate growth, OD600, 24 h; stronger effect = lower value; screened at 16 µg/mL (by protocol).
Regarding `CC=Cc1ccc2n(c1=O)C[C@H]1[C@H](CO)[C@@H](C(=O)NC3CCCC3)[C@@H]2N1C(=O)c1cnccn1` (mixture of isomers), the growth activity, negative = inhibition is 3.3%.

On to `COCC#Cc1ccc([C@H]2[C@H]3CN(Cc4ccncc4)CCCCN3[C@H]2CO)cc1`, for which the growth activity, negative = inhibition was 13.5%.

For the compound `CC(C)NC(=O)N(C)C[C@H]1Oc2ncc(-c3cccc(C#N)c3)cc2C(=O)N([C@@H](C)CO)C[C@H]1C`, the growth activity, negative = inhibition was 5.25%.

`C[C@@H]1CCCCO[C@H](CN(C)Cc2ccc(C(F)(F)F)cc2)[C@H](C)CN([C@@H](C)CO)C(=O)c2cc(N(C)C)ccc2O1`: the growth activity, negative = inhibition was 3.85%.

On to `COc1ccc2c3c(n(C)c2c1)[C@@H](CO)N(C)CC31CN(CC2CC2)C1`, for which the growth activity, negative = inhibition was 1.27%.

In the case of `COc1cccc(S(=O)(=O)N2[C@@H]3CNC[C@H]2C3c2ccc(-c3ccccc3OC)cc2)c1` (stereo partly specified), the growth activity, negative = inhibition was 17.5% and 1.35%.

Take `Cc1ccccc1S(=O)(=O)NCC[C@@H]1CC[C@H](NC(=O)C2CCC2)[C@@H](CO)O1`: the growth activity, negative = inhibition was 2.36%.

As for `CN1C(=O)c2cc(NC(=O)C3CC3)ccc2OC[C@H]2O[C@H](CC(=O)O)CC[C@H]21`, the growth activity, negative = inhibition is 3.37%.

As for `CC=Cc1ccc2n(c1=O)C[C@H]1[C@H](CO)[C@@H](C(=O)NC3CCCC3)N(Cc3cccnc3)[C@@H]21` (mixture of isomers), the growth activity, negative = inhibition is 1.31%.

As to `CCCNC(=O)N1CCC2(CC1)CN(C(=O)CN1CCOCC1)[C@H](CO)c1[nH]c3cc(OC)ccc3c12`, the growth activity, negative = inhibition was 5.44%.

For `O=C(C[C@H]1CC[C@H]2[C@@H](COC[C@H](O)CN2C(=O)Nc2ccc(Cl)cc2)O1)NCC1CC1`, the growth activity, negative = inhibition was 7.11%.

In the case of `COc1cccc(NC(=O)C[C@@H]2CC[C@H]3[C@@H](COc4ccc(NC(=O)C5CCC5)cc4C(=O)N3C)O2)c1`, the growth activity, negative = inhibition is -1.63%.

As to `C[C@@H]1CCCCO[C@H](CN(C)C(=O)NC2CCCCC2)[C@H](C)CN([C@H](C)CO)C(=O)c2cc(NC(=O)c3ccncc3)ccc2O1`, the growth activity, negative = inhibition is -3.74%.

Turning to `COCc1cn(CC[C@@H]2CC[C@@H](NC(=O)Nc3ccc(C(F)(F)F)cc3)[C@H](CO)O2)nn1`, the growth activity, negative = inhibition was 1.56%.

For `C[C@@H]1CN([C@H](C)CO)S(=O)(=O)c2ccc(C3=CCCC3)cc2O[C@H]1CN(C)C(=O)CC1CC1`, the growth activity, negative = inhibition was 3.03%.

Regarding `CN1C(=O)c2cc(NC(=O)c3cnccn3)ccc2OC[C@H]2O[C@@H](CC(=O)NCC3CCCCC3)CC[C@@H]21`, the growth activity, negative = inhibition was 0.457%.

Turning to `Cc1ccc(S(=O)(=O)N[C@@H]2CC[C@@H](CCn3cc(C4CC4)nn3)O[C@@H]2CO)cc1`, the growth activity, negative = inhibition was -1.26%.

Turning to `CNC(=O)C[C@@H]1CC[C@@H]2[C@@H](COc3ccc(NC(=O)c4ccc(F)cc4)cc3C(=O)N2C)O1`, the growth activity, negative = inhibition is 8.61%.

As for `O=C(C1CCOCC1)N1CC(=O)N2[C@H](CO)[C@H](c3ccc(C#Cc4cccc(F)c4)cc3)[C@H]2C1`, the growth activity, negative = inhibition was -20.7%.

As for `COc1ccc(CN(C)C[C@@H]2OCCCC[C@@H](C)Oc3ccc(NC(=O)Nc4ccc(C(F)(F)F)cc4)cc3C(=O)N([C@H](C)CO)C[C@H]2C)cc1`, the growth activity, negative = inhibition was -85.2% (active).

Take `C/C=C/c1ccc([C@H]2[C@@H](CO)N(C(=O)CC)[C@H]2CN(C)C(=O)C2CC2)cc1`: the growth activity, negative = inhibition is -2.06%.

As for `COc1cccc(NC(=O)N(C)C[C@@H]2Oc3ncc(Br)cc3C(=O)N([C@@H](C)CO)C[C@H]2C)c1`, the growth activity, negative = inhibition was 4.14%.

Take `CC(C)NC(=O)N1[C@@H]2CN(C(=O)C3CCCCC3)c3ccccc3[C@@H]2[C@@H]1CO`: the growth activity, negative = inhibition was -5.28%.

As for `C[C@@H]1CCCCO[C@H](CN(C)CC2CCCCC2)[C@H](C)CN([C@H](C)CO)C(=O)c2cc(NS(=O)(=O)c3ccc(F)cc3)ccc2O1`, the growth activity, negative = inhibition was 11.3%.

Turning to `COc1ccc(CN(C)C[C@H]2OCCCC[C@H](C)Oc3ccc(NS(C)(=O)=O)cc3C(=O)N([C@H](C)CO)C[C@@H]2C)cc1`, the growth activity, negative = inhibition was -0.222%.

With `CS(=O)(=O)N1[C@H](C#N)[C@H](c2ccccc2-c2ccc(F)cc2)[C@@H]1CO`, the growth activity, negative = inhibition is 7%.

For `CC(C)C#Cc1ccc2c(c1)O[C@@H](CN(C)C(=O)Nc1ccccc1)[C@H](C)CN([C@H](C)CO)S2(=O)=O`, the growth activity, negative = inhibition is 3.59%.

With `O=C(NCC[C@H]1CC[C@H](NS(=O)(=O)c2cccc(F)c2)[C@H](CO)O1)C1CCCCC1`, the growth activity, negative = inhibition was -5.15%.

`O=C(Nc1cc(F)ccc1F)N1C[C@H]2[C@@H](c3ccccc31)[C@@H](CO)N2CC1CCCC1`: the growth activity, negative = inhibition was 8.3%.

Consider `O=C(CN1CCOCC1)NCC[C@@H]1CC[C@@H](NC(=O)Nc2ccccc2)[C@H](CO)O1`, for which the growth activity, negative = inhibition is 0.549%.

As for `O=C(C1CCCCC1)N1C[C@@H]2N[C@H](C1)C2c1ccc(-c2cccc(F)c2)cc1` (stereo partly specified), the growth activity, negative = inhibition was 56.1% and 10.9%.

On to `C[C@@H]1CN([C@@H](C)CO)C(=O)c2cc(NS(=O)(=O)c3cn(C)cn3)ccc2O[C@@H](C)CCCCO[C@H]1CN(C)S(=O)(=O)c1cccs1`, for which the growth activity, negative = inhibition is 1.84%.

Turning to `COc1ccc2c3c(n(C)c2c1)[C@H](CO)N(CC1CC1)CC31CCN(C(=O)c2ccccc2)CC1`, the growth activity, negative = inhibition is 22.3%.

Consider `N#C[C@@H]1[C@H](c2ccc(C#CC3CCCCC3)cc2)[C@@H](CO)N1S(=O)(=O)c1ccccc1`, for which the growth activity, negative = inhibition was -14.1%.

Consider `C[C@H](CO)N1C[C@H](C)[C@@H](CN(C)C(=O)C2CCC2)Oc2cc(C3=CCCCC3)ccc2S1(=O)=O`, for which the growth activity, negative = inhibition was -7.06%.

As to `CO[C@H]1O[C@H](CO)[C@@H](OC(=O)Nc2ccc(C(F)(F)F)cc2)[C@H](OC(=O)Nc2ccc3c(c2)OCO3)[C@H]1OC(=O)Nc1ccc2c(c1)OCO2`, the growth activity, negative = inhibition was 16.4%.

Consider `CCCC(=O)Nc1ccc2c(c1)C(=O)N(C)[C@H]1CC[C@@H](CC(=O)NCC(F)(F)F)O[C@@H]1CO2`, for which the growth activity, negative = inhibition is 4.45%.

Turning to `O=C(NC1CCCC1)N1CC(=O)N2[C@H](C1)[C@H](c1ccc(/C=C/c3ccccc3)cc1)[C@@H]2CO`, the growth activity, negative = inhibition was -1.1%.

For the compound `CNC[C@H]1OCCCC[C@H](C)Oc2ccc(NC(=O)Nc3ccc(C(F)(F)F)cc3)cc2C(=O)N([C@H](C)CO)C[C@@H]1C`, the growth activity, negative = inhibition was 8.32%.

With `O=C(C[C@H]1CC[C@H]2[C@@H](COC[C@@H](O)CN2CC2CCCC2)O1)NCC1CC1`, the growth activity, negative = inhibition was -1.93%.

On to `C[C@@H]1CCCCO[C@@H](CN(C)C(=O)CCC(F)(F)F)[C@H](C)CN([C@@H](C)CO)C(=O)c2cc(NC(=O)CCCN(C)C)ccc2O1`, for which the growth activity, negative = inhibition was 2.21%.
